# Calls of active or inactive are those of the source.
# Key:
# Albumin (Bos taurus) = Albumin (Bos taurus) (UniProt P02769); experiment: bovine serum albumin binders on microarray, profiling panel, artefact control for SMM control protein annotation, biochemical, small-molecule microarray, Alexa647 label, 635/667 nm fluorescence (AID 1118); conditions: BSA-A647 binding, fluorescence 635 nm, higher = more signal;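 also: score merges 667 nm emission intensity and signal-to-noise per printed compound spot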
# Sequence of Albumin (Bos taurus) (P02769 whole entry, looked up): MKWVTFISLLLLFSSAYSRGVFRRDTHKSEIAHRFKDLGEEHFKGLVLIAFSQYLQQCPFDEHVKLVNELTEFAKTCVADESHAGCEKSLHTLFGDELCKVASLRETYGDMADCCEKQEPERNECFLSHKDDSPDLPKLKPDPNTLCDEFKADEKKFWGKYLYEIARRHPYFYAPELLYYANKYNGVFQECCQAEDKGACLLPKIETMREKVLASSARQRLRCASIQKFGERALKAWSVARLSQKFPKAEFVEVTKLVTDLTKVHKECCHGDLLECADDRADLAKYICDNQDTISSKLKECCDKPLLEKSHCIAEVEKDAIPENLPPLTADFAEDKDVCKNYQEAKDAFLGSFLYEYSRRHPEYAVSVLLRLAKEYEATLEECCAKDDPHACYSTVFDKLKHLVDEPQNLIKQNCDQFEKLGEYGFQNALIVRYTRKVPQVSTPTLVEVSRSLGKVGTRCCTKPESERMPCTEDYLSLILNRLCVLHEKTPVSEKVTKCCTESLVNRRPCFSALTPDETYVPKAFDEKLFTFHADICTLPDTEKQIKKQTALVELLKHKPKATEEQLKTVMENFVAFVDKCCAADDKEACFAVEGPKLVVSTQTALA
# [1] = small-molecule microarray binders of probe aXIP, primary screen, biochemical, NeuroSMM set, 635/667 nm fluorescence (AID 1119); conditions: higher = more signal, called active from +8 up or from −8 down;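 also: probe is the protein aXip251-270 applied at 1 µg/mL to compound-printed slides; binding of probe to printed compounds measured as 667 nm fluorescence plus signal to noise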
# [2] = small-molecule binders of probe aNOTCH3, primary screen, biochemical, small-molecule microarray, 635/667 nm fluorescence (AID 1120); conditions: higher = more signal;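 also: probe is a biotin-tagged antibody raised against NOTCH3 rather than NOTCH3 protein; score merges spot fluorescence near 667 nm with spot signal to noise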
# [3] = small-molecule binders of probe aNOTCH2, primary screen, biochemical, small-molecule microarray, 635/667 nm fluorescence (AID 1121); conditions: higher = more signal;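 also: score merges feature fluorescence read at 667 nm with its signal to noise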
# [4] = target: Carbonic anhydrase 2 (Homo sapiens) (UniProt P00918); experiment: CAII small-molecule binders, profiling panel, biochemical, small-molecule microarray, Alexa647-labelled CAII (AID 1122); conditions: CAII-A647 binding fluorescence, higher = more signal
# [5] = COS7 lysate on small-molecule microarray, probe aHis, 635 nm (AID 1123); conditions: COS7 cell lysate, fluorescence, higher = more signal;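 also: z-score combines 667nm fluorescence intensity with signal-to-noise per printed compound spot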
# [6] = compound binding in COS7 lysate, probe aLAP1, primary screen, cell lysate, small-molecule microarray (AID 1124); conditions: probe aLAP1, fluorescence, higher = more signal;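 also: lysate comes from COS7 cells expressing LAP1 and is applied at 0.3 µg/mL; score merges spot fluorescence near 667 nm with signal-to-noise over triplicate slides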
# Sam68 (KHDRBS1) = experiment: Sam68 small-molecule binders, primary screen, biochemical, small-molecule microarray, 635 nm fluorescence (AID 1125); conditions: small-molecule microarray binding, higher = more signal;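 also: score merges 667 nm channel intensity with signal to noise over triplicate slides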
# [7] = system: Chordin-like protein 2 (CHRDL2); experiment: CHRDL2 small-molecule binders, primary screen, biochemical, small-molecule microarray, 635 nm fluorescence (AID 1126); conditions: small-molecule microarray binding, fluorescence 635 nm; higher = more signal;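 also: printed compound slides probed with Chrdl2 protein at 4 µg/mL for 1 h at 4 C; score merges 667 nm emission intensity with signal to noise over three replicate slides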
# [8] = target: Concanavalin-A (Canavalia ensiformis) (UniProt P02866); experiment: ConA small-molecule binders, primary screen, artefact control for SMM control protein annotation, biochemical, small-molecule microarray, Alexa647 label, 635 nm (AID 1127); conditions: ConA-A647 binding fluorescence, higher = more signal;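 also: z combines 667 nm emission intensity with signal-to-noise across three replicate slides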
# Sequence of Concanavalin-A (Canavalia ensiformis) (P02866 whole entry, looked up): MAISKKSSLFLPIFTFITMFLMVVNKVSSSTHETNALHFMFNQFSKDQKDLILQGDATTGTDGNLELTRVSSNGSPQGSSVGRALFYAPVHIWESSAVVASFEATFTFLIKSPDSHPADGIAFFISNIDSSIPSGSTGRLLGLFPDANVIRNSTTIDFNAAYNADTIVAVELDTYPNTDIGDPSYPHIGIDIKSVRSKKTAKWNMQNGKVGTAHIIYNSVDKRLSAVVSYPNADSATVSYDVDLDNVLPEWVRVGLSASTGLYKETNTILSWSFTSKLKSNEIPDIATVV
# [9] = anti-His antibody binders, primary screen, artefact control for SMM control protein annotation, biochemical, small-molecule microarray, 635 nm fluorescence (AID 1128); conditions: anti-His Alexa647 antibody binding, higher = more signal;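 also: score merges feature fluorescence with signal-to-noise for each printed compound spot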
# [10] = system: Human papillomavirus type 1a E7 protein (residues 1-88); experiment: HPV1a E7 small-molecule binders, primary screen, biochemical, small-molecule microarray, residues 1-88, 635 nm (AID 1129); conditions: small-molecule microarray binding, fluorescence 635 nm; higher = more signal
# [11] = target: Focal adhesion kinase 1 (Homo sapiens) (UniProt Q05397); experiment: small-molecule microarray binders of FAK, primary screen, biochemical, 635/667 nm fluorescence, BSA, DTT (AID 1130); conditions: PTK2 binding, 635 nm fluorescence, higher = more signal;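 also: composite of spot emission at 667 nm and signal to noise over triplicate slides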
# Sequence of Focal adhesion kinase 1 (Homo sapiens) (Q05397 whole entry, looked up): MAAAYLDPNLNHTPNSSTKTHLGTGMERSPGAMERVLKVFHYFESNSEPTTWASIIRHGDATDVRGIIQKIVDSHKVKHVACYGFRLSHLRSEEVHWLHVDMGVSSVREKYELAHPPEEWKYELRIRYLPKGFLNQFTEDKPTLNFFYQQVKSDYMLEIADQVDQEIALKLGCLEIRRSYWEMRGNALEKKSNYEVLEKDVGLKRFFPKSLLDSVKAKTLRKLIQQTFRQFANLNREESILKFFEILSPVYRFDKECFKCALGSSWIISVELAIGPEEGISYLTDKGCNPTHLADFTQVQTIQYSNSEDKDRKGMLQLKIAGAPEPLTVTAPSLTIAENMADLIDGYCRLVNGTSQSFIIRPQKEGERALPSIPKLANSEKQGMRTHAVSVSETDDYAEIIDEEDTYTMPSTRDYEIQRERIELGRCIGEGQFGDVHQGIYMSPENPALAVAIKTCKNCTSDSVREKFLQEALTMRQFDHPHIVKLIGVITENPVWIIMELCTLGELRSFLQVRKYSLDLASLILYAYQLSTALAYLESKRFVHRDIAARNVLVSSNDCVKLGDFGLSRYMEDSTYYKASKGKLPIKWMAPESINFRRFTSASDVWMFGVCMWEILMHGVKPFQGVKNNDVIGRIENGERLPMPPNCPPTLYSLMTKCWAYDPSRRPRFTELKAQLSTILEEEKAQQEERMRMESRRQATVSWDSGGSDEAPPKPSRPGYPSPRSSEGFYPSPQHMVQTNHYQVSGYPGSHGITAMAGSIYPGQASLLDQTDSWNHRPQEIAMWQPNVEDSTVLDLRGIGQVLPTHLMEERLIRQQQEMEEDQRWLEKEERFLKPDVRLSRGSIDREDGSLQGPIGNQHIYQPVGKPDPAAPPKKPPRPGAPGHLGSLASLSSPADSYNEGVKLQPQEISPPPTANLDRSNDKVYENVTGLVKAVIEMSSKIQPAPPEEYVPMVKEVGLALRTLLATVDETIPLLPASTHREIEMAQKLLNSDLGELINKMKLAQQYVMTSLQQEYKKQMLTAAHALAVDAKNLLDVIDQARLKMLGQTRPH
# [12] = system: Fibrinogen (Alexa647-labelled); experiment: fibrinogen binders on compound microarrays, profiling panel, artefact control for SMM control-protein annotation, biochemical, small-molecule microarray, 635/667 nm fluorescence (AID 1131); conditions: fibrinogen-A647 binding fluorescence, higher = more signal;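 also: z-score merges 667 nm fluorescence with per-spot signal-to-noise over triplicate slides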
# [13] = target: Follistatin (Homo sapiens) (UniProt P19883); experiment: follistatin binders on small-molecule microarrays, primary screen, biochemical, small-molecule microarray, 635/667 nm fluorescence (AID 1132); conditions: FST binding, 635 nm fluorescence, higher = more signal
# Sequence of Follistatin (Homo sapiens) (P19883 whole entry, looked up): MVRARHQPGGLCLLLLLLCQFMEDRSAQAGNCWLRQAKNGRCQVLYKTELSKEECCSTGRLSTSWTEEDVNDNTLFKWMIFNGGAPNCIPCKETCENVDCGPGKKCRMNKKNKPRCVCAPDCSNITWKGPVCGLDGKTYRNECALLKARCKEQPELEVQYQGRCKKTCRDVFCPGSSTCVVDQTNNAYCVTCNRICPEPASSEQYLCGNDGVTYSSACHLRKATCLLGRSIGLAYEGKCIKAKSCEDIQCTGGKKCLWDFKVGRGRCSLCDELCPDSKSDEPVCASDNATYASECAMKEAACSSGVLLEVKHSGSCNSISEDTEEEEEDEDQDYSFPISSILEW
# [14] = target: Fibroblast growth factor 2 (Homo sapiens) (UniProt P09038); experiment: FGF2 binders on small-molecule microarrays, primary screen, biochemical, small-molecule microarray, 635/667 nm fluorescence (AID 1133); conditions: small-molecule microarray binding, FGF2, fluorescence 635/667; higher = more signal
# Sequence of Fibroblast growth factor 2 (Homo sapiens) (P09038 whole entry, looked up): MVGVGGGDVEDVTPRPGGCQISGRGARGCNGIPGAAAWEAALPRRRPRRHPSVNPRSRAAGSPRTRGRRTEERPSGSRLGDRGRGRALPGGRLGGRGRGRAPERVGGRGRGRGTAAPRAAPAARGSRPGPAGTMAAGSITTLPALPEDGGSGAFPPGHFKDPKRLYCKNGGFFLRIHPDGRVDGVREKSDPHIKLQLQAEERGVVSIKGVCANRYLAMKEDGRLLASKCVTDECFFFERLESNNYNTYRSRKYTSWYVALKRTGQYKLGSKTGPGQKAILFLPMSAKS
# [15] = mitochondrial membrane potential change in A549 cells, profiling panel, cell-based, JC-1 fluorescence, basal, 24 h, 100 nL (AID 1138); conditions: higher = more signal;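 also: A549 lung adenocarcinoma cells under basal conditions with no added stimulus; test concentration not given here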
# Lefty1 = Lefty1 binders on small-molecule microarrays, primary screen, biochemical, small-molecule microarray, 635/667 nm fluorescence (AID 1139); conditions: small-molecule microarray binding, fluorescence 635/667; higher = more signal
# [16] = system: wheat germ agglutinin (Triticum aestivum), Alexa647-labelled; experiment: wheat germ agglutinin binders on compound microarrays, profiling panel, artefact control for SMM control-protein annotation, biochemical, small-molecule microarray, 635/667 nm fluorescence (AID 1140); conditions: WGA-A647 binding, 635 nm fluorescence, higher = more signal;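 also: score merges 667 nm feature emission with signal to noise over triplicate slides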
# [17] = target: Luciferin 4-monooxygenase (Photinus pyralis) (UniProt P08659); experiment: firefly luciferase enzyme inhibitors, primary screen, biochemical, luminescence, purified enzyme, 2006 set (AID 1141); conditions: SteadyGlo luminescence, 30 min, higher = more signal, called active from +8 up or from −8 down;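 also: cell-free assay with purified firefly luciferase at 100 ng per well in PBS; test concentration not given here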
# Sequence of Luciferin 4-monooxygenase (Photinus pyralis) (P08659 whole entry, looked up): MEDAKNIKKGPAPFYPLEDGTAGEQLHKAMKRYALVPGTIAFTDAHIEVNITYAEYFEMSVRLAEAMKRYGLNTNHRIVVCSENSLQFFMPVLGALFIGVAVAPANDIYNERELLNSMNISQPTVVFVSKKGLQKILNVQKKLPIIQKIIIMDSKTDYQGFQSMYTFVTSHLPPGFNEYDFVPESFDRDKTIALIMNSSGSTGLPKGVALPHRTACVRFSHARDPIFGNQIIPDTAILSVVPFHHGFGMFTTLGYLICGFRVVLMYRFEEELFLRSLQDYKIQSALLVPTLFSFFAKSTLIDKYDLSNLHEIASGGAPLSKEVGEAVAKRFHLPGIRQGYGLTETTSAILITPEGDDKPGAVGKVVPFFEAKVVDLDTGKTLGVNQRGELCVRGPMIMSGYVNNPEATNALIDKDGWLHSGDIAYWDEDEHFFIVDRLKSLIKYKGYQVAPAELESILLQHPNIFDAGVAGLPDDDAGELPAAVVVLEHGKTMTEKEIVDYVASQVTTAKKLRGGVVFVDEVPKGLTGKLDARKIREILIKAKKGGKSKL
Compound,composite z-score (Albumin (Bos taurus)),composite Z-score [1],composite z-score [2],composite z-score [3],composite z-score [4],composite z-score [5],composite z-score [6],composite z-score (Sam68 (KHDRBS1)),composite z-score [7],composite z-score [8],composite z-score [9],composite z-score [10],composite z-score [11],composite z-score [12],composite z-score [13],composite z-score [14],z-score [15],composite z-score (Lefty1),composite z-score [16],z-score [17]
COCCOC(=O)N1C(=O)[C@@]2(c3cc(C#CCC(C(=O)OC)C(=O)OC)ccc31)[C@H](C(=O)N1CCc3cc(OC)c(OC)cc3C1)[C@H]1C(=O)O[C@H](c3ccccc3)[C@H](c3ccccc3)N1[C@@H]2c1ccccc1OCCO,0.329,-0.331 (inactive),0.182,-0.106,0.401,0.977,0.75,1.3,0.854,1.14,0.258,1.2,0.673,0.698,1.42,1.6,-1.28,1.61,0.281,0.888 (inactive)
COc1cccc(C)c1NC(=O)O[C@H]1[C@H](OC(=O)Nc2ccccc2)[C@@H](OC(=O)Nc2ccccc2)[C@@H](OC)O[C@@H]1CO,0.541,-0.376 (inactive),0.163,-0.0811,0.461,2.66,0.665,1.29,0.174,1.08,1.78,1.29,0.452,1.01,1.38,0.432,-1.54,0.662,1.04,-0.321 (inactive)
Cc1c(NC(=O)/C(C#N)=C/C=C/c2ccc([N+](=O)[O-])cc2)c(=O)n(-c2ccccc2)n1C,0.974,0.947 (inactive),0.144,0.0966,0.584,2.23,0.82,1.3,0.0495,1.04,2.04,1.18,-0.0384,1.02,1.06,1.11,0.138,0.78,0.685,-4.99 (inactive)
CCCC1(C(=O)OC)C=C2C(=C(C(C)C)C(=O)C2C)CN1 (stereo not given),0.844,0.382 (inactive),-0.0288,0.0788,0.0703,0.614,0.976,-1.36,-0.454,-0.981,1.76,-1.58,-0.222,-0.727,-0.927,-0.434,0.905,-1.1,-0.116,1.88 (inactive)
COC(=O)C(CC#Cc1ccc2c(c1)[C@]1(C(=O)N2)[C@H](C(=O)N2CCCCCCC2)[C@H]2C(=O)O[C@H](c3ccccc3)[C@H](c3ccccc3)N2[C@@H]1c1ccc(OCCO)cc1)C(=O)OC,0.844,10.3 (active),2.18,1.19,1.12,5.47,0.497,1.33,1.57,1.18,3.39,1.32,4.91,0.943,1.49,1.6,-0.949,1.79,1.77,0.035 (inactive)
C=CCOC(=O)[C@H]1[C@@H]2C(=O)O[C@@H](c3ccccc3)[C@@H](c3ccccc3)N2[C@@H](c2ccc(OCCOC(=O)[C@H]3C[C@H]4C(=O)NCC(=O)N4[C@H]3c3ccc(O)cc3)cc2)[C@]12C(=O)Nc1ccccc12,-0.501,1.19 (inactive),0.948,-0.0631,0.6,1.67,0.96,1.29,0.815,1.18,1.46,1.22,0.402,0.961,1.44,1.46,-1.62,1.26,0.543,0.207 (inactive)
Cc1ccc(S(=O)(=O)N2[C@@H](c3ccccc3)C(C(=O)O)=CC[C@H]2c2ccc(F)cc2)cc1,0.458,0.615 (inactive),-0.0044,-0.116,0.893,3.31,1.72,1.18,-1.09,-0.177,0.686,1.29,0.779,1.13,0.164,-1.34,-0.679,1.36,1.05,2.52 (inactive)
C=C[C@@H](CO)NS(=O)(=O)c1ccc(Br)cc1,0.225,-0.67 (inactive),-0.331,-0.17,-0.359,-0.412,-0.32,-2.22,0.222,-1.76,-0.371,-0.371,0.169,-0.387,0.0216,-0.446,-0.297,-0.809,-0.448,-1.23 (inactive)
COc1ccc([Si](C)(C)[C@H]2[C@H](CC(=O)N(CCO)Cc3ccccc3)O[C@@]3(C(=O)N(c4ccccc4)c4ccccc43)[C@@H]2C)cc1,0.504,0.308 (inactive),0.123,-0.117,0.34,0.66,0.264,1.2,1.19,1.06,1.2,1.11,0.207,0.743,1.1,0.679,-0.23,0.83,0.135,-0.429 (inactive)
C[C@]1(C(=O)NC2CC2)c2ccccc2C(=O)N(Cc2cc(F)cc(C(F)(F)F)c2)[C@H]1c1ccc(CO)cc1,-0.1,0.004 (inactive),-0.368,-0.164,0.759,2.23,0.522,-0.0456,-1.61,-0.0372,1.26,-0.0534,-0.695,-0.331,0.719,-0.785,-0.057,0.0495,-0.692,0.851 (inactive)
CCCCN1CC=CC23O[C@@H]4C=CCCOC(=O)C4[C@H]2C(=O)N(CCO)[C@@H]3C1=O (stereo not given in full),0.0656,-0.535 (inactive),-0.246,-0.109,0.79,-1.36,1.94,-0.33,-0.418,-0.0932,-1.17,-0.513,-0.634,0.213,0.407,1.79,-0.9,-0.614,-0.0481,0.421 (inactive)

# Source: PubChem BioAssay
